Measurements: PubChem BioAssay (NCATS)
Values joined by “and” are separate entries in the source; they are usually repeats but may differ in a detail not shown here. Equal entries are not always repeated. Results filed as inconclusive are left out. The source holds several records for some structures; these can differ, active in one and inactive in another. Active and inactive are the calls of the source. Unless noted, calls follow the shape of the dose curve; as a rule, active = well fitted curve in the direction sought with a large enough effect; inconclusive = small, poorly fitted or top-dose-only effect, or another doubt; inactive = no such curve, though single readings can be large; an effect the other way counts as inactive or inconclusive.

Legend:
Hek293T = experiment: Primary qHTS to identify gynecologic anti-cancer compounds using libraries of approved drugs and bioactive compounds (AID 1345084); settings: Gynecologic cancer cell panel viability, ATPlite luminescence, 48 h, control line for the selectivity index; series mostly up to 57.5 µM; also: % is scaled to controls: 0 for no effect and ±100 for the full control effect; nearly all actives have a fitted effect of over 55% in size
Outline: (§1)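 Luminescence from the ATPlite ATP-monitoring reagent indicates viable cell number; lower signal means cytotoxicity. Cells received compound 16 h after seeding and were exposed for 48 h across five concentrations.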

JEG-3 = experiment: as above; settings: Gynecologic cancer cell panel viability, ATPlite luminescence, 48 h; series mostly up to 57.5 µM
Outline: as §1

OV90 = experiment: as above; settings: Gynecologic cancer cell panel viability, ATPlite luminescence, 48 h; series mostly up to 57.5 µM
Outline: as §1

PA-1 = experiment: as above; settings: Gynecologic cancer cell panel viability, ATPlite luminescence, 48 h; series mostly up to 57.5 µM
Outline: as §1

SKOV3 = experiment: as above; settings: Gynecologic cancer cell panel viability, ATPlite luminescence, 48 h; series mostly up to 57.5 µM
Outline: as §1

Tov-21-G = experiment: as above; settings: Gynecologic cancer cell panel viability, ATPlite luminescence, 48 h; series mostly up to 57.5 µM
Outline: as §1

Tov112D = experiment: as above; settings: Gynecologic cancer cell panel viability, ATPlite luminescence, 48 h; series mostly up to 57.5 µM
Outline: as §1

astro = experiment: Drug repurposing screens with cells derived from glioblastoma tumor samples (AID 1345199); settings: viability, ATP luminescence, 48 h; series mostly up to 45.9 µM; also: nearly all actives have a fitted effect of over 40% in size; also: potency is read from the fitted curve at half-maximal effect; as to activity, negative = cell killing: % is scaled to controls: 0 for no effect and ±100 for the full control effect
Outline: (§2)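 Four patient lines of CD133+ GBM neurospheres were screened at several concentrations; hits were retested in those lines plus three slower-growing GBM lines, using 48-hour treatment and ATP-based viability.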

[1] = as above; settings: GBM patient neurospheres viability, ATP luminescence, 48 h
Outline: as §2

[2] = biological target: Nuclear receptor subfamily 1 group I member 2 (Rattus norvegicus) (UniProt Q9R1A7); experiment: qHTS assay for small molecule activators of the rat pregnane X receptor (rPXR) signaling pathway (AID 651751; call rule not given here; also: 0% is about no effect); settings: rPXR reporter cells, luciferase (One-Glo), 24 h
[3] = qHTS assay for small molecule activators of the human pregnane X receptor (PXR) signaling pathway (AID 720659; call rule not given here; also: 0% is about no effect)
[4] = at 45.9 µM (top of the series), tumour line B
[5] = at 45.9 µM (top of the series), tumour line D
[6] = at 46 µM (top of the series), tumour line A
[7] = at 46.1 µM (top of the series), tumour line C

Sequence of Nuclear receptor subfamily 1 group I member 2 (Rattus norvegicus) (Q9R1A7 whole entry, looked up): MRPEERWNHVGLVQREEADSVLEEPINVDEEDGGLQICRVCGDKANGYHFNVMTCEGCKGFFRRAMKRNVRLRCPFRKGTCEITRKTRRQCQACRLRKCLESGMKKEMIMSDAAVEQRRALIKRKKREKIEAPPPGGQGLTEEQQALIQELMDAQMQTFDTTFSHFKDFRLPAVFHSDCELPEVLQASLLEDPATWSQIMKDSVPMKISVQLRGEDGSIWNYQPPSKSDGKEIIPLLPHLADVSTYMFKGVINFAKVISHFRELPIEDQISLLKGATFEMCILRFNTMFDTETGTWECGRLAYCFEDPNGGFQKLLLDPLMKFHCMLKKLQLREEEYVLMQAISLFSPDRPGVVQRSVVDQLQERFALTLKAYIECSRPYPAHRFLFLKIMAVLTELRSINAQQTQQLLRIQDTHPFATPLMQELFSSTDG

Cc1cc(C(C#N)c2ccc(Cl)cc2)c(Cl)cc1NC(=O)c1cc(I)cc(I)c1O (configuration not stated)
active: Potency (astro) 3.98 µM
inactive: Potency (Hek293T) | Potency (JEG-3) | Potency (OV90) | Potency (PA-1) | Potency (SKOV3) | Potency (Tov-21-G) | Potency (Tov112D)

CC(C)(C)NCC(O)COc1ccc(NC(=O)NC2CCCCC2)cc1 (configuration not stated)
inactive: Potency (Hek293T) | Potency (JEG-3) | Potency (OV90) | Potency (PA-1) | Potency (SKOV3) | Potency (Tov-21-G) | Potency (Tov112D) | activity, negative = cell killing [1, 4] -25.7% | Potency (astro)
active: Potency ([1]; tumour line A) 31.6 µM

O=c1[nH]cnc2c1ncn2[C@@H]1O[C@H](CO)[C@@H](O)[C@H]1O
inactive: Potency (Hek293T) | Potency (JEG-3) | Potency (OV90) | Potency (PA-1) | Potency (SKOV3) | Potency (Tov-21-G) | Potency (Tov112D) | Potency (astro)

CC(O)COc1ccccc1 (configuration not stated)
inactive: Potency (Hek293T) | Potency (JEG-3) | Potency (OV90) | Potency (PA-1) | Potency (SKOV3) | Potency (Tov-21-G) | Potency (Tov112D) | Potency (astro) | max response [2] 0.833% | outcome [3]

Nc1ccc(S(=O)(=O)Nc2nccs2)cc1
inactive: Potency (Hek293T) | Potency (JEG-3) | Potency (OV90) | Potency (PA-1) | Potency (Tov-21-G) | Potency (Tov112D) | activity, negative = cell killing [1, 4] -4.74% | activity, negative = cell killing [1, 5] -5.75% | activity, negative = cell killing [1, 6] -21.1% | activity, negative = cell killing [1, 7] -7.84% | Potency (astro) | max response [2] -1.7% | outcome [3]

CCN(CC)CCSC(=O)C(c1ccccc1)c1ccccc1
inactive: Potency (Hek293T) | Potency (JEG-3) | Potency (OV90) | Potency (PA-1) | Potency (SKOV3) | Potency (Tov-21-G) | Potency (Tov112D) | activity, negative = cell killing [1, 4] -17.9% and -28.9% | Potency (astro)

COC(=O)[C@H]1[C@H]2C[C@@H]3c4[nH]c5cc(OC)ccc5c4CCN3C[C@H]2C[C@@H](OC(=O)COc2ccc(OC)cc2)[C@@H]1OC
inactive: Potency (Hek293T) | Potency (JEG-3) | Potency (OV90) | Potency (PA-1) | Potency (SKOV3) | Potency (Tov-21-G) | Potency (Tov112D) | Potency (astro)

[O-][n+]1cccc(CO)c1
inactive: Potency (Hek293T) | Potency (JEG-3) | Potency (OV90) | Potency (PA-1) | Potency (Tov-21-G) | Potency (Tov112D) | activity, negative = cell killing [1, 4] -6.72% | activity, negative = cell killing [1, 5] -10.2% | activity, negative = cell killing [1, 6] -20.8% | activity, negative = cell killing [1, 7] -13.8% | Potency (astro)

CN1CCC[C@@H]1Cc1c[nH]c2ccc(CCS(=O)(=O)c3ccccc3)cc12
active: Potency ([1]; tumour line A) 14.1 µM
inactive: Potency (Hek293T) | Potency (JEG-3) | Potency (OV90) | Potency (PA-1) | Potency (SKOV3) | Potency (Tov-21-G) | Potency (Tov112D) | activity, negative = cell killing [1, 4] -21.2% | Potency (astro)

CCCCCCCCCCCCCCCC(=O)NCCO
inactive: Potency (Hek293T) | Potency (JEG-3) | Potency (OV90) | Potency (PA-1) | Potency (Tov-21-G) | Potency (Tov112D) | activity, negative = cell killing [1, 4] 0.41% | activity, negative = cell killing [1, 5] -8.68% | activity, negative = cell killing [1, 6] -19.5% | activity, negative = cell killing [1, 7] -10.8% | Potency (astro)

CC(=O)OCC(=O)[C@@]1(O)CC[C@H]2[C@@H]3CCC4=CC(=O)CC[C@]4(C)[C@H]3C(=O)C[C@@]21C
active: Potency ([1]; tumour line A) 25.1 µM
inactive: Potency (Hek293T) | Potency (JEG-3) | Potency (OV90) | Potency (PA-1) | Potency (SKOV3) | Potency (Tov-21-G) | Potency (Tov112D) | activity, negative = cell killing [1, 4] -22% | Potency (astro)

CS(=O)(=O)c1ccc([C@@H](O)[C@@H](CF)NC(=O)C(Cl)Cl)cc1
inactive: Potency (Hek293T) | Potency (JEG-3) | Potency (OV90) | Potency (PA-1) | Potency (SKOV3) | Potency (Tov112D) | activity, negative = cell killing ([1]; at 20 µM (top of the series), tumour line C) -23.2% | activity, negative = cell killing ([1]; at 21.2 µM (top of the series), tumour line B) -19.6% | activity, negative = cell killing ([1]; at 21.2 µM (top of the series), tumour line D) -7.33% | Potency (astro)

Nc1ccc(S(=O)(=O)NC(=O)c2ccccc2)cc1
inactive: Potency (Hek293T) | Potency (JEG-3) | Potency (OV90) | Potency (PA-1) | Potency (SKOV3) | Potency (Tov-21-G) | Potency (Tov112D) | Potency (astro)

C[C@](N)(Cc1ccc(O)cc1)C(=O)O
inactive: activity change, negative = cytotoxicity (Hek293T) -0.946% [at 6.55 µM] | activity change, negative = cytotoxicity (JEG-3) 2.69% [at 6.55 µM] | activity change, negative = cytotoxicity (OV90) 0.672% [at 6.55 µM] | activity change, negative = cytotoxicity (PA-1) 12.1% [at 6.55 µM] | activity change, negative = cytotoxicity (Tov-21-G) -3.06% [at 6.55 µM] | activity change, negative = cytotoxicity (Tov112D) 0.865% [at 6.55 µM] | activity, negative = cell killing [1, 4] -4.97% | activity, negative = cell killing [1, 5] 3.89% | activity, negative = cell killing [1, 6] -16.9% | activity, negative = cell killing [1, 7] 0.308% | Potency (astro)

c1ccc2c(CC3=NCCN3)cccc2c1
inactive: Potency (Hek293T) | Potency (JEG-3) | Potency (OV90) | Potency (PA-1) | Potency (SKOV3) | Potency (Tov-21-G) | Potency (Tov112D) | activity, negative = cell killing [1, 5] -11.3% and -15.4% | activity, negative = cell killing [1, 7] -1.52% and -0.846% and -3.97% | Potency (astro)

CCOC(CN1CCN(CC(C)C(=O)c2ccccc2)CC1)c1ccccc1 (configuration not stated)
active: Potency ([1]; tumour line A) 12.6 µM
inactive: Potency (Hek293T) | Potency (JEG-3) | Potency (OV90) | Potency (PA-1) | Potency (SKOV3) | Potency (Tov-21-G) | Potency (Tov112D) | activity, negative = cell killing [1, 4] -10.2% | Potency (astro)

O=C(CCCN1CCN(c2ccccn2)CC1)c1ccc(F)cc1
inactive: Potency (Hek293T) | Potency (JEG-3) | Potency (OV90) | Potency (PA-1) | Potency (SKOV3) | Potency (Tov-21-G) | Potency (Tov112D) | activity, negative = cell killing [1, 4] -17% | Potency (astro)
active: Potency ([1]; tumour line A) 8.91 µM
